Bioassay records as filed in PubChem.
Hits are enriched below; roughly 6.5% of the tested compounds scored in any of these assays.
LASV entry inh: blocks Lassa virus binding to or entry into cells; 1.2% of 300,000 active; AID 540256; Lassa virus pseudotype entry inhibition, cell reporter; Potency, µM (series often up to 37.9 µM), most hits filed as inhibitors; calls by dose curve; tested in HEK293 cells; also: nearly all actives have a fitted effect of over 50% in size
Vaccinia mCherry: vaccinia inhibition (mCherry reporter); 0.63% of 310,000 active; Potency, µM (top dose mostly 36.5 µM), usual class: inhibitors; AID 720579; Vaccinia virus mCherry reporter infection, fluorescence; calls by dose curve; tested in A549 cells; also: nearly all actives have a fitted effect of over 35% in size
HCMV inh: blocks human cytomegalovirus replication. AID 1259415. 4.5% of 410,000 active. activity change, negative = inhibition, % at 57.5 µM. HFF cells, HCMV-luciferase reporter, 72 h; hits give low values; in the data active = activity change below about -60%; inconclusive = no clear call, values can overlap the other calls; inactive = above about -39%
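Cell-based, HFFs, 1000 cells/well, 16 h 37C; cpds in DMSO + HCMV-luc, MOI 1 PFU/cell; 72 h 37C; OneGlo luminescence after 5 min RT; norm. to buffer vs Salinomycin 10uM.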
Vaccinia Venus: vaccinia inhibition (Venus reporter). Vaccinia virus Venus reporter expression, fluorescence. Potency, µM (series often up to 36.5 µM), most hits filed as inhibitors. 0.46% of 330,000 active; calls by dose curve; tested in A549 cells; also: nearly all actives have a fitted effect of over 30% in size
FMDV inh: blocks foot and mouth disease virus. FMDV antiviral cell-based qHTS. Potency, µM (highest dose often 57.9 µM), most hits filed as inhibitors. AID 1159524. 1.2% of 410,000 active; calls by dose curve; tested in HEK293T cells; also: read-out not given here; nearly all actives have a fitted effect of over 45% in size
MARV entry inh: blocks Marburg virus binding to or entry into cells | Marburg virus pseudotyped entry inhibition, cell reporter | Potency, µM (series often up to 37.8 µM), usual class: inhibitors | 1.8% of 300,000 active | AID 540276; calls by dose curve; tested in HEK293 cells
Large screens that a line does not name were inactive; ! = not confirmed by another sample.

O=C(N/N=C/c1cc([N+](=O)[O-])ccc1O)Nc1ccccc1	Vaccinia mCherry inconclusive, MARV entry inh inconclusive
CN1CCCC1CCOC(C)(c1ccccc1)c1ccc(Cl)cc1 (stereo unspecified)	LASV entry inh 20.6µM, MARV entry inh 9.2µM
COc1ccc(-n2cc(CNC(C)c3ccncn3)c(-c3cccc(F)c3)n2)cc1 (stereo unspecified)	HCMV inh inconclusive, MARV entry inh inconclusive
CC(=O)Nc1ccc(NC(=O)C2Cc3c(-c4cccc(F)c4)ccnc3O2)cc1 (stereo unspecified)	none (no result: LASV entry inh, MARV entry inh)
CCOC(=O)c1c(/N=C/N(C)C)sc(/C=N/Nc2ccccc2)c1-c1ccccc1	MARV entry inh 18µM (no result: Vaccinia mCherry, Vaccinia Venus)
COc1ccccc1N/C(N)=N/c1nc(CSc2ccc(C)cc2)cc(=O)[nH]1	Vaccinia mCherry inconclusive, HCMV inh inconclusive, FMDV inh inconclusive, MARV entry inh inconclusive
COc1ccc([N+](=O)[O-])cc1NC(=O)Nc1ccc(OC)c(OC)c1	LASV entry inh inconclusive, Vaccinia mCherry inconclusive, HCMV inh -72, Vaccinia Venus inconclusive, FMDV inh 35µM, MARV entry inh inconclusive
Cc1ccc(N(CC(=O)NC2CC2)S(=O)(=O)c2ccccc2)c(C)c1	HCMV inh inconclusive (no result: LASV entry inh, Vaccinia mCherry, Vaccinia Venus, MARV entry inh)
COc1ccc(C(CC(=O)Nc2cccc(C)c2C)N2Cc3ccccc3C2=O)cc1 (stereo unspecified)	none (no result: MARV entry inh)
CC(=O)n1cc(CO)c2ccccc21	none (no result: LASV entry inh, MARV entry inh)
CCCCCn1c(=O)[nH]c2cc(C(=O)N3CCN(c4cccc(Cl)c4)CC3)ccc2c1=O	FMDV inh inconclusive
COc1ccc(N(CC(=O)N2CCc3ccccc3C2)S(=O)(=O)c2ccccc2)cc1	MARV entry inh inconclusive
CCOC(=O)C(c1ccccc1)C(Nc1ccc(F)cc1)c1ccccn1 (stereo unspecified)	none (no result: LASV entry inh, Vaccinia mCherry, Vaccinia Venus, MARV entry inh)
Cc1ccc(SCc2cc(=O)[nH]c(/N=C(\N)Nc3ccccc3Sc3ccccc3)n2)cc1	HCMV inh -94
Cc1ccc(/C=N/NC(=O)c2ccc3nc[nH]c3c2)o1	HCMV inh -60
CC(=O)n1cc(N(C(=O)CCl)c2ccc([N+](=O)[O-])cc2)c2ccccc21	LASV entry inh inconclusive, HCMV inh inconclusive, FMDV inh 10µM, MARV entry inh inconclusive
CCOC(=O)C1=C(C)N=c2s/c(=C\c3ccncc3)c(=O)n2C1c1ccc2c(c1)OCO2 (stereo unspecified)	FMDV inh 25µM (no result: Vaccinia mCherry)
C=CCn1c(N)cc(=O)nc1SC(C)C(=O)Nc1ccc(C(=O)OCC)cc1 (stereo unspecified)	none
COc1ccccc1NC(=O)c1ccccc1-c1nc(-c2ccccc2OC)no1	LASV entry inh inconclusive, MARV entry inh 11.6µM (no result: Vaccinia mCherry, Vaccinia Venus)
COc1ccc(C(=O)C2CCCN(Cc3cnc(N4CCOCC4)s3)C2)cc1F (stereo unspecified)	FMDV inh inconclusive, MARV entry inh inconclusive
O=c1cc(COc2ccccc2Cl)nc2scc(-c3ccccc3)n12	HCMV inh -88, MARV entry inh inconclusive
Clc1ccccc1-c1nn2c(-c3ccncc3)nnc2s1	LASV entry inh inconclusive, MARV entry inh 7.3µM (no result: HCMV inh)
CCOC(=O)c1c(NC(=O)c2cc3n(n2)C(C(F)(F)F)CC(c2cccs2)N3)sc(C)c1C (stereo unspecified)	HCMV inh inconclusive
O=C1CC(c2ccccc2Cl)CC(O)=C1C=Nc1ccccc1 (stereo unspecified)	LASV entry inh inconclusive, HCMV inh -72.7
CC(=O)Nc1ccc(NC(=O)c2ccc(COc3ccccc3)cc2)cc1	none (no result: LASV entry inh, Vaccinia mCherry, Vaccinia Venus, MARV entry inh)
CC(CNc1nc2ccccc2c2nc(-c3ccccc3)nn12)c1ccccc1 (stereo unspecified)	HCMV inh -94, FMDV inh inconclusive (no result: LASV entry inh)
CC1(Cc2ccc(Cl)cc2)C(=O)Nc2ccc(-c3cccnc3)cc21 (stereo unspecified)	HCMV inh -66.3 (no result: LASV entry inh, MARV entry inh)
CC(=O)Nc1ccc(S(=O)(=O)N(C2=NCC(C)S2)c2ccccc2)cc1 (stereo unspecified)	LASV entry inh inconclusive, MARV entry inh 16µM (no result: Vaccinia mCherry, HCMV inh)
Cc1ccc(CN2C(=O)CC(Nc3ccc(N4CCOCC4)cc3)C2=O)cc1 (stereo unspecified)	none (no result: LASV entry inh, Vaccinia mCherry, Vaccinia Venus, MARV entry inh)
CC(=O)N1CCC2(CC1)C/C(=N\NC(=S)Nc1ccccc1C)c1cc(O)ccc1O2	none (no result: LASV entry inh, Vaccinia mCherry, Vaccinia Venus, MARV entry inh)
CC(C)(C)C1CCc2c(sc(NC(=O)c3ccco3)c2C(=O)Nc2ccccc2Cl)C1 (stereo unspecified)	MARV entry inh inconclusive
C/C(=N\NC(=O)COc1ccc(C(C)(C)C)cc1)c1ccc(-n2ccnc2)cc1	LASV entry inh inconclusive, Vaccinia mCherry inconclusive, Vaccinia Venus inconclusive, FMDV inh inconclusive
CN1CCc2ccccc2Cc2[nH]c3ccccc3c2CC1	MARV entry inh 11.2µM!
COc1cc2c(cc1OC)[C@@H]1O[C@](c3ccsc3)(C2)OC2=C1C(=O)CC(C)(C)C2	none (no result: LASV entry inh, Vaccinia mCherry, HCMV inh, Vaccinia Venus, FMDV inh)
CCOc1ccc(-n2c(SCc3cc(=O)oc4cc(C)ccc34)nnc2-c2cccnc2)cc1	HCMV inh -64.6
CC(C)[C@H](NC(=O)OC(C)(C)C)C(=O)N1CCC(C(=O)N[C@@H](C)C(=O)Nc2ccc(F)cc2)CC1	none (no result: LASV entry inh, Vaccinia mCherry, Vaccinia Venus, MARV entry inh)
Cc1cc(NC(=O)c2cc(-c3ccco3)on2)nn1Cc1ccc(Cl)cc1	LASV entry inh inconclusive, HCMV inh inconclusive, Vaccinia Venus inconclusive
Cc1ccc(C)c(-n2nnnc2SCC(=O)c2ccc3c(c2)NC(=O)CO3)c1	LASV entry inh inconclusive, HCMV inh -83.9, FMDV inh inconclusive, MARV entry inh inconclusive (no result: Vaccinia mCherry, Vaccinia Venus)
c1ccc(-n2cnc3ccccc32)cc1	HCMV inh -93 (no result: LASV entry inh, Vaccinia mCherry, Vaccinia Venus, MARV entry inh)
COc1cccc(-c2cccc3c2NC(=O)C3(C)Cc2cccc(F)c2)c1 (stereo unspecified)	FMDV inh 35.5µM (no result: LASV entry inh, MARV entry inh)
CCCC(O)c1nc2ccccc2n1CCCOc1ccc(Cl)cc1 (stereo unspecified)	HCMV inh -76, FMDV inh 20µM
CCOC(=O)/C(=C/C=C1\Sc2cc(C)c(C)cc2N1CC)C(C)=O	LASV entry inh inconclusive, HCMV inh -69, FMDV inh inconclusive, MARV entry inh inconclusive
COc1ccc2cc3c(N)nn(C(=O)c4ccc(F)cc4)c3nc2c1	HCMV inh -86.9 (no result: LASV entry inh, Vaccinia mCherry, Vaccinia Venus, MARV entry inh)
COC1=C(OC)C(=O)c2ccccc2C1=O	LASV entry inh 21µM, MARV entry inh inconclusive (no result: HCMV inh, FMDV inh)
CCCn1c(/C=N/Nc2nc3ccccc3[nH]2)nc2ccccc21	LASV entry inh 13µM, Vaccinia mCherry 10µM, HCMV inh -99, Vaccinia Venus inconclusive, FMDV inh inconclusive, MARV entry inh inconclusive
O=[N+]([O-])c1ccc(O)c(/C=N/Nc2ncnc3c2cnn3-c2ccccc2)c1	HCMV inh -98.9 (no result: LASV entry inh, Vaccinia mCherry, Vaccinia Venus, MARV entry inh)
C[C@H]1[C@@H](C(=O)N2CCCC2)CC(=NOCc2ccccc2)C(=NOCc2ccccc2)C[C@H]1c1ccccc1	LASV entry inh inconclusive (no result: Vaccinia mCherry, HCMV inh, Vaccinia Venus, FMDV inh)
O=C(NCCc1ccccc1F)c1ccc2c(c1)OCCO2	LASV entry inh 0.89µM, HCMV inh -99, FMDV inh 2.8µM, MARV entry inh inconclusive
O=C(NNC(=O)c1cccs1)c1ccccc1	none (no result: LASV entry inh, MARV entry inh)
